In the library only some 3.8% were active in any assay of this set; here they are far more common.
TGFb inhibitor – qHTS for Inhibitors of TGF-b; hit rate 1.2% among 410,000; HepG2 CAGA-GFP TGF-b/SMAD3 reporter, GFP fluorescence, 18 h; TGF-beta stimulated, 500 pg/mL final; Potency, µM (series often up to 46.1 µM), inactives show top-dose activity, negative = inhibition, actives largely listed as inhibitors; also: % is scaled to controls: 0 for no effect and ±100 for the full control effect; nearly all actives have a fitted effect of over 65% in size
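Cell-based qHTS in HEPG2 carrying a CAGA-GFP Smad reporter; compounds added before 500 pg/mL final TGF-beta, 18 h incubation at 37 degrees C, GFP fluorescence quantified per cell by imaging cytometry.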
HepG2 tox – qHTS for Inhibitors of TGF-b: Cytotox Counterscreen; HepG2 CAGA-GFP viability, ATP luminescence, 18 h; Potency, µM (highest dose often 46.1 µM), without a hit: top-dose activity change, negative = cytotoxicity, most hits filed as cytotoxic; hit rate 0.76% among 410,000
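HepG2 CAGA-GFP cells (1000/well, DMEM with 1% FBS) received compound, then TGF-beta at 500 pg/mL final, and were incubated 18 hours at 37 degrees C. Viability was read by CellTiter-Glo luminescence. Media-only wells were set as complete cell-killing and DMSO as no toxicity.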
ATXN2 expr inh – Primary qHTS for Inhibitors of ATXN expression. Potency, µM (top dose mostly 57 µM), for inactives: top-dose activity change, negative = inhibition, most hits filed as inhibitors. AID 1745845, 2022. hit rate 0.72% among 360,000. HEK-293 ATXN2-luciferase reporter, luminescence, 24 h; also: % is scaled to controls: 0 for no effect and ±100 for the full control effect; nearly all actives have a fitted effect of over 55% in size
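ATXN2-luciferase reporter cells (luciferase flanked by upstream and downstream ATXN2 gene portions) were treated 24 h at 37 °C with compounds at up to 57 uM. SteadyGlo luminescence gave expression; GF-AFC fluorescence gave viability.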
Nrf2 inh – Nrf2 qHTS screen for inhibitors; A549 ARE-Fluc reporter, luciferase luminescence, 18-24 h; hit rate 2.1% among 360,000; Potency, µM (doses to about 46 µM), for the others: at the highest dose activity change, negative = inhibition, most hits filed as inhibitors; AID 504444, 2011; also: % is scaled to controls: 0 for no effect and ±100 for the full control effect; nearly all actives have a fitted effect of over 60% in size
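A549 ARE_Fluc cells (5000/well, 5% FBS OPTI-MEM) pre-incubated 2 h, then treated with compounds 18-24 h at 37C/5% CO2 in concentration-response. CellTiter-Fluor viability read first; BugLite luciferase luminescence after 15 min at room temperature gives Nrf2 activity.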
A549 tox – Nrf2 qHTS screen for inhibitors: counterscreen for cytotoxicity; Potency, µM (top dose mostly 46 µM), for the others: top-dose activity change, negative = cytotoxicity, usual class: inhibitors; AID 504648, 2011; hit rate 0.16% among 390,000; A549 ARE-Fluc cells, CellTiter-Fluor viability, 18-24 h; also: % is scaled to controls: 0 for no effect and ±100 for the full control effect
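A549 ARE-Fluc cells in 5% FBS OPTI-MEM, 5000 cells/well, rested 2 h then exposed to compounds in concentration-response for 18-24 h at 37 °C. Viability by CellTiter-Fluor fluorescence (Ex 405/Em 525) after 30 min; luciferase luminescence (BugLite, 15 min, RT) read afterwards.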
ATXN viability – Viability Counterscreen for Primary qHTS for Inhibitors of ATXN expression; S2 cells (HEK-293 line with an ATXN2-luciferase reporter) viability, CellTiter-Fluor protease fluorescence, 24 h; Potency, µM (top dose mostly 56.7 µM), hits mostly cytotoxic; hit rate 0.49% among 400,000; AID 651635, 2014; also: nearly all actives have a fitted effect of over 40% in size
* hit, by the source's call; i = inactive; ? = inconclusive; . = no result shown; ! = not active in a repeat; [ ] = remark or other dose. Calls follow the shape of the dose curve; as a rule, active = well fitted curve in the direction sought with a large enough effect; inconclusive = small, poorly fitted or top-dose-only effect, or another doubt; inactive = no such curve, though single readings can be large; an effect the other way counts as inactive or inconclusive. Potency is read from the fitted curve at half-maximal effect.

SMILES | TGFb inhibitor | HepG2 tox | ATXN2 expr inh | Nrf2 inh | A549 tox | ATXN viability
CCCCCCCCc1ccc(CCC(N)(CO)CO)cc1 | . | . | 31µM* | . | . | .
N#CCC1(O)C(=O)N(Cc2ccccc2)c2ccccc21 (stereo not given) | . | . | 3% | . | . | i
CO/N=C/c1ccc(N2CCN(C(=O)c3ccc(F)cc3)CC2)c([N+](=O)[O-])c1 | -1% | -13% | -19% | 10µM* | -25% | i
Cc1ccc(NC(=O)N2CCC(=O)N2)cc1 | ? | 5% | 44% | 12% | 3% | i
Oc1ccc(/C=N/N2CCN(C3c4ccccc4-c4ccccc43)CC2)cc1 | 13µM* | 18µM* | 9% | 8% | 1% | i
Cn1c(=O)c2[nH]c(CCCCCCCc3nc4ccccc4[nH]3)nc2n(C)c1=O | -27% | -28% | -28% | 16µM* | ? | i
O=C(NC1CCCCC1)N1CCN(C2CCCCC2)CC1 | -4% | -39% | -11% | 27% | 18% | i
CCn1c(O)c(N=NC(=S)NCC2CCCO2)c2ccccc21 (stereo not given) | 10µM* | -67% | . | 21% | -3% | .
COc1cc(C(O)c2nc(-c3cccs3)cs2)ccc1F (stereo not given) | -1% | -9% | 6% | . | . | i
COc1cc(CN2CCCC(n3cc(C(=O)N4CCCCC4)nn3)C2)cc2c1OCO2 (stereo not given) | . | . | . | . | . | i
CN(C)S(=O)(=O)N1CCC(Oc2ccc(C(=O)NC3Cc4ccccc4C3)cc2)CC1 | ? | -30% | . | ? | -9% | i
Cc1ccc(-n2nc3c(N4CCC(C(=O)NCc5cccc(F)c5)CC4)nnc(C)c3c2C)cc1 | 16µM* | -95% | . | 16% | 1% | ?
Cc1cc(C)c(NC(=O)c2cc(S(=O)(=O)NCCC3=CCCCC3)ccc2F)c(C)c1 | -15% | -32% | -6% | . | 0% | i
Cc1nnc(NC(=O)CN2CCN(Cc3ccc(F)cc3Cl)CC2)s1 | ? | -16% | -7% | -3% | -1% | i
CN1C(=O)C2(c3ccccc31)C1CCCC=C1C(C#N)=C(N)C2(C#N)C#N (stereo not given) | ? | 13% | -1% | -8% | -12% | i
COc1cccc(C2c3c(ncn(-c4ccccc4C(C)(C)C)c3=N)Oc3ccc4ccccc4c32)c1 (stereo not given) | . | . | . | -2% | -5% | .
Fc1ccc(-c2csc3ncnc(N4CCN(Cc5ccccc5)CC4)c23)cc1 | -3% | 9% | -2% | 6% | -6% | ?
O=C([C@@H]1CC=C[C@@H]2CCN(C3CCCCC3)C(=O)[C@@H]21)N1CCOCC1 | -4% | 8% | . | . | . | .
O=S1(=O)CCOC[C@H](c2ccccc2)N1Cc1ccc(F)cc1 | -23% | -15% | . | . | . | .
O=C(CCl)N(c1ccccc1)c1c[nH]c2ccccc12 | 8.9µM* | -100% | ? | -13% | -2% | 25µM*
COc1ccc(CC(=O)NCc2nn(-c3ccccc3)nc2C)cc1OC | -18% | -34% | . | -7% | 12% | i
Cn1cc(C(c2ccccc2OCC(=O)O)c2cn(C)c3ccccc23)c2ccccc21 | 0% | 0% | 1% | ? | ? | i
O=C(CSc1ccc(-c2ccccn2)nn1)Nc1ccc(F)c(F)c1 | ? | -29% | ? | 3.3µM* | -8% | ?
COc1ccc(CCC(=O)N/N=C/c2ccc3c(c2)OCO3)cc1 | ? | 16% | -6% | 3% | -1% | i
CSc1ccc(CNC(=O)c2cc3c(=O)n(Cc4ccco4)ccc3nc2C)cc1 | 11µM* | -43% | . | ? | -1% | .
SMILES | TGFb inhibitor | HepG2 tox | ATXN2 expr inh | Nrf2 inh | A549 tox | ATXN viability
O=C(NCC1CCCCC1)c1cccc(-c2ccc(O)cc2)c1 | 13µM* | -78% | -28% | ? | -1% | i
CCc1ccc2ncc(S(=O)(=O)c3ccc(C)c(C)c3)c(N3CCCC3)c2c1 | ? | 18% | -4% | 23µM* | -11% | i
Cc1nn2c3ccccc3nc2c2ccccc12 | ? | 16µM* | 7% | -7% | -11% | i
Cc1cccc2c1c1ccc3c(c1n2C)C(=O)C=CC3=O | 16µM* | -37% | . | -16% | -7% | i
Cc1cc(NC(=O)c2sc(Nc3cccc(C(F)(F)F)c3)nc2N)no1 | ? | 1% | -13% | 16µM* | ? | i
Cc1cc(C)cc(-n2ccn(Cc3ccc(F)cc3)c(=O)c2=O)c1 | -3% | -15% | . | 23µM* | 0% | .
Cc1nnc(NC(=O)CCN2C(=O)C3CC=CCC3C2=O)s1 (stereo not given) | 9% | 2% | . | . | . | i
CCc1ccc(NC(=O)C2=CC(c3cccs3)=NS(=O)(=O)N2C)cc1 | 13µM*! | -26% | -2% | 16µM*! | -16% | i
Cc1ccc2nc(N/N=C/c3ccco3)cc(C)c2c1 | ? | 11µM* | -29% | ? | 2% | i
CCOc1ccc(CCN2C(=O)C(=O)N([C@@H](Cc3ccc(O)cc3)CN3CCC[C@H]3CN3C(=O)C(=O)NC[C@@H]3Cc3ccccc3)C[C@@H]2Cc2ccc(O)cc2)cc1 | . | . | 5% | . | . | i
CC(CNS(=O)(=O)c1ccc2c(c1)CC(=O)N2C)c1ccccc1 (stereo not given) | 0% | 1% | -5% | ? | 4% | i
CCN(Cc1ccc2c(c1)OCO2)C(=O)/C=C/c1cccc(Br)c1 | 12% | 9% | 38% | ? | -4% | i
CC(=O)C1=C(C)NC(SCC(=O)c2cc(Cl)ccc2Cl)=C(C#N)C1c1ccco1 (stereo not given) | ? | -7% | ? | 7.3µM* | ? | i
COc1cccc(NC(CNS(=O)(=O)c2ccc(Cl)cc2)c2ccccc2)c1 (stereo not given) | 11µM* | -101% | ? | ? | ? | ?
Cc1cc(-c2csc3nc[nH]c(=S)c23)cc(C)c1C | ? | 10% | ? | 23µM* | ? | ?

Compound activity as filed in PubChem BioAssay.
